Reference: PubChem BioAssay (NCATS)
Inconclusive results are not listed. A call without a number means that no potency is given here. A number with no mark means an inactive call. Active and inactive are the calls of the source. The call rests on the fitted dose curve; in most records, active means well fitted curve in the direction sought with a large enough effect; inconclusive means small, poorly fitted or top-dose-only effect, or another doubt; inactive means no such curve, though single readings can be large; an effect the other way counts as inactive or inconclusive.

Assays:
[1] = qHTS of pediatric cancer cell lines to identify multiple opportunities for drug repurposing: Primary screen for Saos-2 cells (AID 1347097); further: nearly all actives have a fitted effect of over 40% in size
In short: (§1)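 Cells plated at 500-1,000/well in growth medium, compounds added after 5 h. MIPE tested at 11 points (from 0.78 nM), NPC at 8 points (from 0.59 nM). CellTiter-Glo luminescence after 48 h; concentration-response curves from primary screen.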

[2] = qHTS of pediatric cancer cell lines to identify multiple opportunities for drug repurposing: Primary screen for SK-N-SH cells (AID 1347098);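 further: DMSO served as neutral control and bortezomib at 2.3 µM as positive control; nearly all actives have a fitted effect of over 65% in size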
In short: (§2)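 Cells (500-1,000/well) rested 5 h, then received compounds for 48 h; metabolically active cells were measured by CellTiter-Glo luminescence. Final concentrations spanned up to 46 µM (MIPE, 11-point) or 0.59 nM-46 µM (NPC, 8-point) in primary screens, 11-point in follow-ups.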

[3] = qHTS of pediatric cancer cell lines to identify multiple opportunities for drug repurposing: Primary screen for NB1643 cells (AID 1347099); further: nearly all actives have a fitted effect of over 50% in size
In short: as §1

[4] = qHTS of pediatric cancer cell lines to identify multiple opportunities for drug repurposing: Primary screen for LAN-5 cells (AID 1347100)
In short: (§3)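 Cells (500-1,000/well) in growth media were settled 5 h at 37 degrees C, then given compounds for 48 h. Viability was read as CellTiter-Glo luminescence. Primary runs used MIPE at 11 points (0.78 nM-46 µM) and NPC at 8 points (0.59 nM-46 µM); follow-ups used 11 points.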

[5] = qHTS of pediatric cancer cell lines to identify multiple opportunities for drug repurposing: Primary screen for BT-12 cells (AID 1347101); further: nearly all actives have a fitted effect of over 25% in size
In short: as §2

[6] = qHTS of pediatric cancer cell lines to identify multiple opportunities for drug repurposing: Primary screen for Rh18 cells (AID 1347102); further: nearly all actives have a fitted effect of over 65% in size
In short: as §3

[7] = qHTS of pediatric cancer cell lines to identify multiple opportunities for drug repurposing: Primary screen for OHS-50 cells (AID 1347103); further: nearly all actives have a fitted effect of over 40% in size; further: potency means the concentration at half of the fitted maximal effect
In short: as §2

[8] = qHTS of pediatric cancer cell lines to identify multiple opportunities for drug repurposing: Primary screen for RD cells (AID 1347104); further: nearly all actives have a fitted effect of over 55% in size
In short: as §1

[9] = qHTS of pediatric cancer cell lines to identify multiple opportunities for drug repurposing: Primary screen for MG 63 (6-TG R) cells (AID 1347105); further: nearly all actives have a fitted effect of over 50% in size
In short: as §1

[10] = qHTS of pediatric cancer cell lines to identify multiple opportunities for drug repurposing: Primary screen for control Hh wild type fibroblast cells (AID 1347106);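 further: series mostly up to about 46 µM; a drop in luminescence marks cytotoxicity and a rise apparent proliferation; nearly all actives have a fitted effect of over 55% in size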
In short: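 Viability after 48 h compound treatment at 37C, 500-1,000 cells/well, read as ATP luminescence with CellTiter-Glo. Primary screens used 11-point (MIPE, 0.78 nM-46 µM) or 8-point (NPC, 0.59 nM-46 µM) final concentrations; follow-up screens used 11-point dilutions.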

Cc1onc(-c2c(Cl)cccc2Cl)c1C(=O)N[C@@H]1C(=O)N2[C@@H]1SC(C)(C)[C@@H]2C(=O)O
Potency [1]: inactive
Potency [2]: inactive
Potency [3]: inactive
Potency [4]: inactive
Potency [5]: inactive
Potency [6]: inactive
Potency [7]: inactive
Potency [8]: inactive
Potency [9]: inactive
Potency [10]: inactive

Cc1cc(=O)n(-c2ccccc2)n1C
Potency [1]: inactive
Potency [2]: inactive
Potency [3]: inactive
Potency [4]: inactive
Potency [5]: inactive
Potency [6]: inactive
Potency [7]: inactive
Potency [8]: inactive
Potency [9]: inactive
Potency [10]: inactive

CN1CCC[C@@H]1c1cccnc1
Potency [1]: inactive
Potency [2]: inactive
Potency [3]: inactive
Potency [4]: inactive
Potency [5]: inactive
Potency [6]: inactive
Potency [7]: inactive
Potency [8]: inactive
Potency [9]: inactive
Potency [10]: inactive

NC(=O)CC[C@@H]1NC(=O)[C@H](Cc2ccccc2)NC(=O)[C@H](Cc2ccc(O)cc2)NC(=O)CCSSC[C@@H](C(=O)N2CCC[C@H]2C(=O)N[C@@H](CCCN=C(N)N)C(=O)NCC(N)=O)NC(=O)[C@H](CC(N)=O)NC1=O
Potency [1]: inactive
Potency [2]: inactive
Potency [3]: inactive
Potency [4]: inactive
Potency [5]: inactive
Potency [6]: inactive
Potency [7]: inactive
Potency [8]: inactive
Potency [9]: inactive
Potency [10]: inactive

Nc1nc2ncc(CNc3ccc(C(=O)N[C@@H](CCC(=O)O)C(=O)O)cc3)nc2c(=O)[nH]1
Potency [1]: inactive
Potency [2]: inactive
Potency [3]: inactive
Potency [4]: inactive
Potency [5]: inactive
Potency [6]: inactive
Potency [7]: inactive
Potency [8]: inactive
Potency [9]: inactive
Potency [10]: inactive

NC(=O)c1cc[n+](CC2=C(C(=O)[O-])N3C(=O)[C@@H](NC(=O)Cc4cccs4)[C@H]3SC2)cc1
Potency [1]: inactive
Potency [2]: inactive
Potency [3]: inactive
Potency [4]: inactive
Potency [5]: inactive
Potency [6]: inactive
Potency [7]: inactive
Potency [8]: inactive
Potency [9]: inactive
Potency [10]: inactive

CCOC(=O)c1cccc(N)c1
Potency [1]: inactive
Potency [2]: inactive
Potency [3]: inactive
Potency [4]: inactive
Potency [5]: inactive
Potency [6]: inactive
Potency [7]: inactive
Potency [8]: inactive
Potency [9]: inactive
Potency [10]: inactive

C[C@H]1[C@H](NC(=O)/C(=N/OC(C)(C)C(=O)O)c2csc(N)n2)C(=O)N1S(=O)(=O)O (stereo in doubt)
Potency [1]: inactive
Potency [2]: inactive
Potency [3]: inactive
Potency [4]: inactive
Potency [5]: inactive
Potency [6]: inactive
Potency [7]: inactive
Potency [8]: inactive
Potency [9]: inactive
Potency [10]: inactive

CCCN1CCCC[C@H]1C(=O)Nc1c(C)cccc1C
Potency [1]: inactive
Potency [2]: inactive
Potency [3]: inactive
Potency [4]: inactive
Potency [5]: inactive
Potency [6]: inactive
Potency [7]: inactive
Potency [8]: inactive
Potency [9]: inactive
Potency [10]: inactive

C[C@H]1C[C@H]2[C@@H]3CCC4=CC(=O)C=C[C@]4(C)[C@@]3(Cl)[C@@H](O)C[C@]2(C)[C@@]1(O)C(=O)CO
Potency [1]: inactive
Potency [2]: inactive
Potency [3]: inactive
Potency [4]: inactive
Potency [5]: inactive
Potency [6]: inactive
Potency [7]: 24.6 µM (active)
Potency [8]: inactive
Potency [9]: inactive
Potency [10]: inactive

NC[C@H]1O[C@H](O[C@H]2[C@H](O)[C@@H](O[C@H]3O[C@H](CO)[C@@H](O)[C@H](N)[C@H]3O)[C@H](N)C[C@@H]2N)[C@H](N)[C@@H](O)[C@@H]1O
Potency [1]: inactive
Potency [2]: inactive
Potency [3]: inactive
Potency [4]: inactive
Potency [5]: inactive
Potency [6]: inactive
Potency [7]: inactive
Potency [8]: inactive
Potency [9]: inactive
Potency [10]: inactive

CC(=O)CC(c1ccc([N+](=O)[O-])cc1)c1c(O)c2ccccc2oc1=O (centres undefined)
Potency [1]: inactive
Potency [2]: inactive
Potency [3]: inactive
Potency [4]: inactive
Potency [5]: inactive
Potency [6]: inactive
Potency [7]: inactive
Potency [8]: inactive
Potency [9]: inactive
Potency [10]: inactive

C[C@]12CCC(=O)C=C1CC[C@H]1[C@@H]3CC[C@](O)(C(=O)CO)[C@@]3(C)C[C@H](O)[C@@]12F
Potency [1]: inactive
Potency [2]: inactive
Potency [3]: inactive
Potency [4]: inactive
Potency [5]: inactive
Potency [6]: inactive
Potency [7]: inactive
Potency [8]: inactive
Potency [9]: inactive
Potency [10]: inactive

Cc1cccn2c(=O)c(-c3nnn[nH]3)cnc12
Potency [1]: inactive
Potency [2]: inactive
Potency [3]: inactive
Potency [4]: inactive
Potency [5]: inactive
Potency [6]: inactive
Potency [7]: inactive
Potency [8]: inactive
Potency [9]: inactive
Potency [10]: inactive

CCC(C(=O)OCCN(CC)CC)c1ccccc1 (centres undefined)
Potency [1]: inactive
Potency [2]: inactive
Potency [3]: inactive
Potency [4]: inactive
Potency [5]: inactive
Potency [6]: inactive
Potency [7]: inactive
Potency [8]: inactive
Potency [9]: inactive
Potency [10]: inactive

Cc1ccc(C(=O)C(C)CN2CCCCC2)cc1 (centres undefined)
Potency [1]: inactive
Potency [2]: inactive
Potency [3]: inactive
Potency [4]: inactive
Potency [5]: inactive
Potency [6]: inactive
Potency [7]: inactive
Potency [8]: inactive
Potency [9]: inactive
Potency [10]: inactive

OC[C@@H](O)[C@@H](O[C@@H]1O[C@H](CO)[C@H](O)[C@H](O)[C@H]1O)[C@H](O)[C@@H](O)CO
Potency [1]: inactive
Potency [2]: inactive
Potency [3]: inactive
Potency [4]: inactive
Potency [5]: inactive
Potency [6]: inactive
Potency [7]: inactive
Potency [8]: inactive
Potency [9]: inactive
Potency [10]: inactive

O=c1ccc2ccccc2o1
Potency [1]: inactive
Potency [2]: inactive
Potency [3]: inactive
Potency [4]: inactive
Potency [5]: inactive
Potency [6]: inactive
Potency [7]: inactive
Potency [8]: inactive
Potency [9]: inactive
Potency [10]: inactive

CC[C@@H](CO)NCCN[C@@H](CC)CO
Potency [1]: inactive
Potency [2]: inactive
Potency [3]: inactive
Potency [4]: inactive
Potency [5]: inactive
Potency [6]: inactive
Potency [7]: inactive
Potency [8]: inactive
Potency [9]: inactive
Potency [10]: inactive

CCC(=O)c1c(O)cc(O)cc1O
Potency [1]: inactive
Potency [2]: inactive
Potency [3]: inactive
Potency [4]: inactive
Potency [5]: inactive
Potency [6]: inactive
Potency [7]: inactive
Potency [9]: inactive
Potency [10]: inactive
